# Values joined by “and” are separate entries in the source; they are usually repeats but may differ in a detail not shown here. Equal values may be shown once. Results filed as inconclusive are left out. A call without a number means that no potency is given here. Unmarked numbers belong to inactive results. Active and inactive are the calls of the source. Unless noted, the call rests on the fitted dose curve; in most records, active means well fitted curve in the direction sought with a large enough effect in the repeat runs; inconclusive means weak or mixed curves; inactive means no such curve, though single readings can be large; an effect the other way counts as inactive or inconclusive.
# What was measured:
# [1] = qHTS assay to identify aromatase inhibitors - cell viability counter screen (AID 743084);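 further: cells stimulated with testosterone during compound exposure; nearly all actives have a fitted effect of over 55% in size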
# [2] = molecular target: Aryl hydrocarbon receptor (Homo sapiens) (UniProt P35869); test: qHTS assay to identify small molecule that activate the aryl hydrocarbon receptor (AhR) signaling pathway (AID 743085); further: nearly all actives have a fitted effect of over 15% in size; further: potency means the concentration at half of the fitted maximal effect;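 on activation: HG2L7.5c1 human HepG2 liver cells with stably integrated DRE-driven firefly reporter; series mostly up to about 70 µM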
# Aryl hydrocarbon receptor (Homo sapiens), sequence (P35869 whole entry, looked up): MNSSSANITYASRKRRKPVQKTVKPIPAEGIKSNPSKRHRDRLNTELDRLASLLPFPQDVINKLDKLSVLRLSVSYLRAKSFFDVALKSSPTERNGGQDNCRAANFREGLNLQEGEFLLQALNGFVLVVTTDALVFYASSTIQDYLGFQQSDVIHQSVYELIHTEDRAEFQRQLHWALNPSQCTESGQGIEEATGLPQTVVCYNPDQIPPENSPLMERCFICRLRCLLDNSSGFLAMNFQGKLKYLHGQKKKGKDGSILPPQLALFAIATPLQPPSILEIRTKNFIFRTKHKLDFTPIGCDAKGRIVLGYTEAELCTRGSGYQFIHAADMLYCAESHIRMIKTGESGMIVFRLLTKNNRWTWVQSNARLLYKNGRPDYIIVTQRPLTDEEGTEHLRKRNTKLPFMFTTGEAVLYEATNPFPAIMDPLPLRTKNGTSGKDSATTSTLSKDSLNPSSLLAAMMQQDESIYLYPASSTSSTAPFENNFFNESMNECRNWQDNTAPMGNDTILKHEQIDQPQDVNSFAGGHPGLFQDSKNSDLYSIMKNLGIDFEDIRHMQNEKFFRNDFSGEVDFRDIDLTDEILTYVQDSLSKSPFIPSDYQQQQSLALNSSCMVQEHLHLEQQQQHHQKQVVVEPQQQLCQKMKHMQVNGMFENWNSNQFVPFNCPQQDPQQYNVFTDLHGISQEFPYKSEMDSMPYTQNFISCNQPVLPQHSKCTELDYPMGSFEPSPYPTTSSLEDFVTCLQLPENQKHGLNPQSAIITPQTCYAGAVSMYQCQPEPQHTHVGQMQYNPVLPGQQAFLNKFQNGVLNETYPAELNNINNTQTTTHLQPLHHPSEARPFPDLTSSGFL
# In short: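 24 h compound exposure, 37C, HepG2-derived HG2L7.5c1 cells with DRE-responsive luciferase. Readouts: fluorescence viability, then luminescence at room temperature after 30 min.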
# [3] = qHTS assay to identify small molecule that activate the aryl hydrocarbon receptor (AhR) signaling pathway - cell viability counter screen (AID 743086);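 further: HepG2 liver cells carrying the AhR DRE luciferase reporter; series mostly up to about 70 µM; nearly all actives have a fitted effect of over 45% in size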
# In short: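 Cytotoxicity counter screen: CellTiter-Fluor signal (30 min, 37 C) in 4000 HepG2 cells/well carrying the DRE-luciferase reporter, following 24 h compound exposure at 37 C.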
# [4] = molecular target: Peroxisome proliferator-activated receptor gamma (Homo sapiens) (UniProt P37231); test: qHTS assay to identify small molecule agonists of the peroxisome proliferator-activated receptor gamma (PPARg) signaling pathway (AID 743094; active means well fitted activation curve with a large enough effect in the signal ratio in the repeat runs, not every such curve was filed as active; the % refers to the signal ratio)
# Peroxisome proliferator-activated receptor gamma (Homo sapiens), sequence (P37231 whole entry, looked up): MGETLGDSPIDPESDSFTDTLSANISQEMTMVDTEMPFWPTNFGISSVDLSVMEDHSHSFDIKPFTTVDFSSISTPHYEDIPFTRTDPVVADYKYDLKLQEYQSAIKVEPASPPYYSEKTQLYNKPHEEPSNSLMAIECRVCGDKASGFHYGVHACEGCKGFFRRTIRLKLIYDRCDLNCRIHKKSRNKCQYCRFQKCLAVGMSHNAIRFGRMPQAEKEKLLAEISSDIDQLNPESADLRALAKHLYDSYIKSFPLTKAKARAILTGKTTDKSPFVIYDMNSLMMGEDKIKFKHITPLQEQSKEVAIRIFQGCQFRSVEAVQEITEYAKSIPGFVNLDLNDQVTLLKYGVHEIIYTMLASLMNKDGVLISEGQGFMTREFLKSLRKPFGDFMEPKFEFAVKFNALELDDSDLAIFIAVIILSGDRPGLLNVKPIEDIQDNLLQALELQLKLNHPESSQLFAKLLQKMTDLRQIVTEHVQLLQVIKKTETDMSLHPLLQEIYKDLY
# In short: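 GeneBLAzer PPARg UAS-bla HEK293H cells were plated, rested 5 h, then exposed to compounds for 17 h at 37C. Beta-lactamase activity was read by LiveBLAzer B/G FRET substrate fluorescence after 1 h at room temperature.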
# [5] = qHTS assay to identify small molecule antagonists of the peroxisome proliferator-activated receptor gamma (PPARg) signaling pathway - cell viability counter screen (AID 743194); further: nearly all actives have a fitted effect of over 55% in size
# In short: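 Viability was measured as CellTiter-Glo luminescence in GeneBLAzer PPARg UAS-bla HEK293H cells. These cells had been exposed 17 h at 37 C to compounds together with rosiglitazone at 50 nM final, with the beta-lactamase readout taken in the same wells.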
# [6] = qHTS assay for small molecule agonists of the antioxidant response element (ARE) signaling pathway (AID 743202; active means well fitted activation curve with a large enough effect in the signal ratio in the repeat runs, not every such curve was filed as active; the % refers to the signal ratio)
# In short: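 Quantitative high-throughput format in HepG2 cells bearing an integrated ARE-beta-lactamase reporter. Compound exposure lasted 16 h at 37 C, and fluorescence was read 2 h after adding LiveBLAzer B/G substrate at room temperature.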
# [7] = qHTS assay for small molecule agonists of the antioxidant response element (ARE) signaling pathway - cell viability counter screen (AID 743203; calls by dose curve; further: nearly all actives have a fitted effect of over 55% in size)
# In short: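 ARE-bla HepG2 cells were plated, rested 5 h at 37C/5% CO2, then exposed to compounds in DMSO for 16 h. Viability was read as CellTiter-Glo luminescence after 30 min at room temperature, in the same wells as the ARE screen.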
# [8] = qHTS assay for small molecule activators of the heat shock response signaling pathway - cell viability counter screen (AID 743209); further: nearly all actives have a fitted effect of over 50% in size
# In short: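 HSE-bla HeLa cells plated overnight, then exposed to Tox21 compounds (23 nL in DMSO) for 5 h at 37 C. After the bla reporter read, CellTiter-Glo was added in the same wells and luminescence read after 30 min at room temperature.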
# [9] = qHTS assay for small molecule activators of the heat shock response signaling pathway (AID 743210; active means well fitted activation curve with a large enough effect in the signal ratio in the repeat runs, with a control signal flat, not every such curve was filed as active; the % refers to the signal ratio;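 further: HeLa cells with beta-lactamase reporter driven by heat shock elements; series mostly up to about 63 µM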)
# In short: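 HeLa HSE-bla cells, overnight plating; cpd in DMSO 5 h, 37 C; LiveBLAzer B/G FRET substrate 2.5 h RT; fluorescence intensity read.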
# [10] = qHTS assay to identify small molecule agonists of the peroxisome proliferator-activated receptor delta (PPARd) signaling pathway - cell viability counter screen (AID 743211); further: nearly all actives have a fitted effect of over 55% in size
# In short: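 Luminescent ATP viability assay (CellTiter-Glo, 30 min RT) in UAS-bla HEK293H cells carrying the PPAR delta reporter construct, 3000 cells/well, after a 17 h compound treatment at 37 C.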
# [11] = molecular target: Peroxisome proliferator-activated receptor delta (Homo sapiens) (UniProt Q03181); test: qHTS assay to identify small molecule agonists of the peroxisome proliferator-activated receptor delta (PPARd) signaling pathway (AID 743212; calls by dose curve)
# Peroxisome proliferator-activated receptor delta (Homo sapiens), sequence (Q03181 whole entry, looked up): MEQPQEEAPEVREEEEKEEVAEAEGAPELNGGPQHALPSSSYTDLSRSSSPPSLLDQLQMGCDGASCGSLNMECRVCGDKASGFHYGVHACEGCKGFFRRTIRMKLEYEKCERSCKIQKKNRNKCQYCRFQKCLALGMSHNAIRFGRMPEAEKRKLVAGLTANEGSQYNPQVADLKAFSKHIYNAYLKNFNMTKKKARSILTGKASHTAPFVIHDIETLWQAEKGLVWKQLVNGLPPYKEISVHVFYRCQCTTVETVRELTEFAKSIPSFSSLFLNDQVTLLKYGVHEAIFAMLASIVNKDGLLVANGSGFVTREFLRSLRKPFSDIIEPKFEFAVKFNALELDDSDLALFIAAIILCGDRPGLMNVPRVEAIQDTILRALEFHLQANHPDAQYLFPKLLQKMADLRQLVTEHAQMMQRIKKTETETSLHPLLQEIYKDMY
# In short: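 HEK293H PPARd-bla cells; 5 h preincubation 37 C/5% CO2; compound (DMSO) 37 C; LiveBLAzer B/G FRET substrate 2 h RT; fluorescence intensity.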
# [12] = qHTS assay to identify small molecule antagonists of the peroxisome proliferator-activated receptor delta (PPARd) signaling pathway - cell viability counter screen (AID 743213); further: nearly all actives have a fitted effect of over 50% in size
# In short: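 Luminescence from CellTiter-Glo, added after the bla read and incubated 30 min at room temperature, gives viability of HEK293H PPARd-bla cells exposed to compounds for 17 h at 37 C with 300 nM L165041.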
# [13] = qHTS assay to identify small molecule antagonists of the farnesoid-X-receptor (FXR) signaling pathway - cell viability counter screen (AID 743221; active means well fitted cell-killing curve with a large enough effect in the repeat runs, not every such curve was filed as active; further: nearly all actives have a fitted effect of over 50% in size)
# In short: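 In GeneBLAzer FXR-UAS-bla HEK 293T cells stimulated with 50 uM chenodeoxycholic acid (final), compounds acted for 16 h at 37 C. Viability was assessed afterwards by CellTiter-Glo luminescence.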
# [14] = molecular target: Vitamin D3 receptor (Homo sapiens) (UniProt P11473); test: qHTS assay to identify small molecule agonists of the vitamin D receptor (VDR) signaling pathway (AID 743222; calls by dose curve)
# Vitamin D3 receptor (Homo sapiens), sequence (P11473 whole entry, looked up): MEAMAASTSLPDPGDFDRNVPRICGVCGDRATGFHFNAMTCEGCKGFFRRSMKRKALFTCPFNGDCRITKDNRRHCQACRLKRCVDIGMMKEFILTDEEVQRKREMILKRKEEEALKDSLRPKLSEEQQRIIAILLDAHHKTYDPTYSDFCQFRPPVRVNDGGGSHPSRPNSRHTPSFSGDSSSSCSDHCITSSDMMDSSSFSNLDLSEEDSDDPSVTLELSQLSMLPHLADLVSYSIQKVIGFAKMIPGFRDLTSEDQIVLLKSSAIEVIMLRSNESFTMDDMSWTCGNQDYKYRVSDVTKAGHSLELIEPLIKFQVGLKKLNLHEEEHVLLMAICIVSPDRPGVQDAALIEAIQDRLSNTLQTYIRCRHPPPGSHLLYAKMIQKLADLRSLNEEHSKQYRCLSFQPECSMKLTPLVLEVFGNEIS
# In short: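 VDR-bla cells plated 4 h at 37 C, then exposed to compounds for 16 h at 37 C. Beta-lactamase reporter activity measured by fluorescence after 2 h room-temperature loading with LiveBLAzer B/G FRET substrate.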
# [15] = molecular target: Vitamin D3 receptor (Homo sapiens) (UniProt P11473); test: qHTS assay to identify small molecule antagonists of the vitamin D receptor (VDR) signaling pathway (AID 743223; active means well fitted inhibition curve with a large enough effect in the signal ratio in the repeat runs, not every such curve was filed as active; the % refers to the signal ratio)
# In short: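 Agonist 1alpha,25-dihydroxyvitamin D3 (3 nM in well) was added with each compound to VDR-bla cells preincubated 4 h. Cells stood 16 h at 37C, then FRET substrate 2 h at room temperature; fluorescence intensity recorded.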
# [16] = molecular target: Peroxisome proliferator-activated receptor delta (Homo sapiens) (UniProt Q03181); test: qHTS assay to identify small molecule antagonists of the peroxisome proliferator-activated receptor delta (PPARd) signaling pathway (AID 743215; active means well fitted inhibition curve with a large enough effect in the signal ratio in the repeat runs, not every such curve was filed as active; the % refers to the signal ratio;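 further: cells stimulated with agonist L165041 at 300 nM final during compound exposure; series mostly up to about 62 µM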)
# In short: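 PPARd-bla HEK293H cells (UAS-bla reporter) preincubated 5 h, then given compound plus 300 nM final L165041 agonist for 17 h at 37 C. Beta-lactamase activity read by LiveBLAzer B/G FRET substrate fluorescence after 2 h at room temperature.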
# [17] = molecular target: Bile acid receptor (Homo sapiens) (UniProt Q96RI1); test: qHTS assay to identify small molecule antagonists of the farnesoid-X-receptor (FXR) signaling pathway (AID 743217; active means well fitted inhibition curve with a large enough effect in the signal ratio in the repeat runs, not every such curve was filed as active; the % refers to the signal ratio)
# Bile acid receptor (Homo sapiens), sequence (Q96RI1 whole entry, looked up): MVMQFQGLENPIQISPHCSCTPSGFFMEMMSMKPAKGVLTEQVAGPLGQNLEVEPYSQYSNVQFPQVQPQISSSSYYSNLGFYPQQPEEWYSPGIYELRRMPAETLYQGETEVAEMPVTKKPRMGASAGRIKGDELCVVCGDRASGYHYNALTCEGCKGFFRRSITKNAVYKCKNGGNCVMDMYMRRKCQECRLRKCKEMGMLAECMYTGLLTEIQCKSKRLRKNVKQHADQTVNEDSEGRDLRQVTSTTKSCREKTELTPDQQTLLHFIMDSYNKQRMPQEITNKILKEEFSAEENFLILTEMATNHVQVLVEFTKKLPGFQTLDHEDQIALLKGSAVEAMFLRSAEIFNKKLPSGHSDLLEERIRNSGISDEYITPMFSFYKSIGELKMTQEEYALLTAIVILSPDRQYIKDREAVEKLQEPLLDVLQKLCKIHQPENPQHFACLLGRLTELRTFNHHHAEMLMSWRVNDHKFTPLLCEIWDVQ
# In short: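 FXR-UAS-bla HEK 293T cells (beta-lactamase reporter) given compound plus chenodeoxycholic acid (50 uM final), 16 h at 37C. LiveBLAzer B/G FRET substrate added for 2 h at room temperature; fluorescence read.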
# [18] = molecular target: Bile acid receptor (Homo sapiens) (UniProt Q96RI1); test: qHTS assay to identify small molecule agonists of the farnesoid-X-receptor (FXR) signaling pathway (AID 743220; active means well fitted activation curve with a large enough effect in the signal ratio in the repeat runs, not every such curve was filed as active; the % refers to the signal ratio)
# In short: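 Beta-lactamase reporter under UAS control in GeneBLAzer FXR HEK 293T cells (5000/well) measured with LiveBLAzer FRET substrate after 2 h at room temperature. Compound exposure lasted 16 h at 37C.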
# [19] = qHTS assay to identify small molecule agonists of the farnesoid-X-receptor (FXR) signaling pathway - cell viability counter screen (AID 743218); further: nearly all actives have a fitted effect of over 45% in size
# In short: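 FXR-UAS-bla HEK 293T cells exposed to compounds for 16 h at 37C. Cytotoxicity read in the same wells by CellTiter-Glo luminescence after 30 min at room temperature, following the beta-lactamase FRET read.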
# [20] = molecular target: Peroxisome proliferator-activated receptor gamma (Homo sapiens) (UniProt P37231); test: qHTS assay to identify small molecule antagonists of the peroxisome proliferator-activated receptor gamma (PPARg) signaling pathway (AID 743191; calls by dose curve; further: series mostly up to about 63 µM; nearly all actives have a fitted effect of over 30% in size)
# In short: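 Beta-lactamase reporter under UAS control in HEK293H PPARg-bla cells; compound treatment 17 h at 37C. Read-out: fluorescence intensity after 1 h room-temperature incubation with LiveBLAzer B/G FRET substrate.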
SMILES,Potency [1],Potency [2],Potency [3],outcome [4],outcome [5],Potency [6],Potency [7],outcome [8],outcome [9],Potency [10],outcome [11],Potency [12],Potency [13],outcome [14],outcome [15],Potency [16],outcome [17],outcome [18],Potency [19],Potency [20]
ClC(Cl)(Br)Br,inactive,inactive,inactive,inactive,inactive,inactive,inactive,inactive,inactive,inactive,inactive,inactive,inactive,inactive,inactive,,,,,
O=C(O)CNC(=O)c1ccc([N+](=O)[O-])cc1,inactive,inactive,inactive,inactive,inactive,inactive,inactive,inactive,inactive,inactive,inactive,,inactive,inactive,,inactive,inactive,inactive,,
N#Cc1ccc(C2CCCc3cncn32)cc1 (centres undefined),inactive,inactive,inactive,inactive,inactive,,inactive,inactive,inactive,inactive,inactive,inactive,inactive,inactive,inactive,,,,inactive,
O=c1cc(-c2ccccc2)oc2ccccc12,inactive,24.3 µM (active) and 5.91 µM (active),inactive,inactive,inactive,,inactive,inactive,inactive,inactive,inactive,inactive,inactive,inactive,inactive,,,,,
CCOC(=O)CCC(C)=O,inactive,inactive,inactive,inactive,inactive,inactive,inactive,inactive,inactive,inactive,inactive,inactive,inactive,inactive,inactive,,inactive,inactive,inactive,
Cc1ccc(C#N)cc1,inactive,inactive,inactive,inactive,inactive,,inactive,inactive,inactive,inactive,inactive,inactive,inactive,inactive,,inactive,inactive,inactive,inactive,
N[C@H]1CN(c2c(F)cc3c(=O)c(C(=O)O)cn(C4C[C@H]4F)c3c2Cl)CC12CC2 (some centres undefined),inactive,inactive,inactive,inactive,inactive,,inactive,inactive,inactive,inactive,,inactive,inactive,inactive,,,,,inactive,
CC(C)(O)C#CC(C)(C)O,inactive,inactive,inactive,inactive,inactive,inactive,inactive,inactive,inactive,inactive,inactive,inactive,inactive,,,inactive,,,,
c1ccc([C@H]2CN3CCSC3=N2)cc1,inactive,inactive,inactive,inactive,inactive,inactive,inactive,inactive,inactive,,inactive,inactive,inactive,inactive,,inactive,,,inactive,
C[N+](C)(C)CCCCCC[N+](C)(C)C,inactive,inactive,inactive,inactive,inactive,inactive,inactive,,inactive,inactive,inactive,inactive,inactive,,,inactive,inactive,inactive,inactive,
CCOc1ccc(C(=O)OCCN(CC)CC)cc1,inactive,inactive,,inactive,inactive,inactive,inactive,inactive,inactive,,,inactive,inactive,inactive,inactive,,inactive,inactive,,inactive
CN1CCC(=C2c3ccccc3CC(=O)c3sccc32)CC1,inactive,inactive,inactive,,inactive,,inactive,inactive,inactive,inactive,inactive,,inactive,inactive,inactive,,inactive,inactive,inactive,inactive
CS(=O)(=O)O,inactive,inactive,inactive,,inactive,inactive,inactive,inactive,inactive,inactive,,,inactive,inactive,inactive,,inactive,inactive,,
CC(C)CNCC(C)C,inactive,inactive,inactive,,inactive,inactive,inactive,inactive,,inactive,inactive,inactive,inactive,inactive,,inactive,inactive,inactive,,
CCN1CCC[C@H]1CNC(=O)c1cc(S(N)(=O)=O)ccc1OC,inactive,inactive,,inactive,inactive,inactive,inactive,inactive,inactive,inactive,,inactive,inactive,inactive,inactive,,,,inactive,inactive
OC1CCCCC1c1ccccc1 (centres undefined),inactive,inactive,inactive,,inactive,inactive,inactive,inactive,inactive,inactive,inactive,inactive,inactive,inactive,inactive,,,,inactive,
Oc1ccc(C2CNCCc3c2cc(O)c(O)c3Cl)cc1 (centres undefined),inactive,inactive,inactive,inactive,inactive,,inactive,,inactive,inactive,,inactive,inactive,inactive,inactive,,,,,
O=c1[nH]c(=O)n([C@H]2C[C@H](O)[C@@H](CO)O2)cc1I,inactive,inactive,,inactive,inactive,inactive,inactive,inactive,inactive,inactive,inactive,inactive,inactive,inactive,inactive,inactive,,,inactive,inactive
CCN1CCC[C@H]1CNC(=O)c1c(O)c(Cl)cc(Cl)c1OC,inactive,inactive,inactive,,inactive,inactive,inactive,inactive,inactive,inactive,inactive,,inactive,,,,,,inactive,
NS(=O)(=O)c1cc(C(=O)O)cc(N2CCCC2)c1Oc1ccccc1,inactive,inactive,inactive,,inactive,inactive,inactive,inactive,inactive,,inactive,inactive,inactive,inactive,inactive,,,,inactive,
CCOC(=O)c1c(C)n(C)c2ccc(O)cc12,inactive,1.68 µM (active),inactive,,inactive,,inactive,inactive,inactive,inactive,,inactive,inactive,inactive,inactive,,inactive,inactive,inactive,
C=CCCCCCCCCC=O,inactive,inactive,inactive,inactive,inactive,,,inactive,inactive,,,inactive,inactive,,inactive,inactive,,,inactive,
Nc1c[n+](N2CCOCC2)no1,inactive,inactive,inactive,,inactive,inactive,inactive,inactive,inactive,inactive,inactive,inactive,inactive,,,inactive,inactive,inactive,,
CN1CCN(c2cc3c(cc2F)c(=O)c(C(=O)O)cn3-c2ccc(F)cc2)CC1,inactive,inactive,inactive,,inactive,inactive,inactive,inactive,inactive,inactive,,inactive,inactive,inactive,,,inactive,inactive,inactive,
CC1(C)CO[C@@H](CC(=O)O)CN1,inactive,inactive,inactive,,inactive,inactive,inactive,inactive,,inactive,inactive,,inactive,inactive,inactive,inactive,,,,
C/C=C(\C)C#N,inactive,inactive,inactive,inactive,,,,inactive,inactive,inactive,inactive,inactive,inactive,inactive,inactive,,,,,
CCO[Si](CCC1CCC2OC2C1)(OCC)OCC (centres undefined),inactive,inactive,,inactive,inactive,inactive,inactive,inactive,inactive,inactive,inactive,inactive,inactive,inactive,inactive,inactive,inactive,inactive,inactive,inactive
